“And” between values parts separate entries of the source, which are not always exact repeats. Identical values can stand only once. In all, about 5,500 compounds went through this assay and about 2,000 (36%) were called active. Another 18% or so got no clear call; they are omitted. Cut-off read from the data, not from the text of the source: active = normalized growth mostly below about 0.91 (no sharp cut-off); inconclusive = no clear call, values can overlap the other calls; inactive = mostly above about 0.92. Some of the results follow.
Assay: chemical genetic growth profiling, strain panel (AID 1159580);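 note: tested at 20 µM; growth read once vehicle control cultures reached saturation at 30 °C; 1 = growth at the plate median or of vehicle wells; lower values mean less growth of the strain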
Settings: S. cerevisiae deletion strains, growth OD

Measured: normalized growth

COC[C@]12CN(C=O)C3[C@@H]4[C@H](OC)C1[C@]3(C1CC3(O)C(OC)C(O)C4(OC(C)=O)C1C3OC(=O)c1ccccc1)[C@@H](OC)C[C@H]2O (stereo not given in full)
inactive: locus YAL021C, strain ccr4, hits give low values 1.02 | locus YAL026C, strain drs2, hits give low values 1.01 | locus YAL030W, strain snc1, hits give low values 1.01 | locus YBL061C, strain skt5, hits give low values 1.01 | locus YBR009C, strain hhf1, hits give low values 1.01 | locus YBR021W, strain FUR4, hits give low values 0.995 | locus YBR023C, strain chs3, hits give low values 1.01 | locus YBR171W, strain sec66, hits give low values 1.03 | locus YBR229C, strain ROT2, hits give low values 1.01 | locus YBR231C, strain swc5, hits give low values 1.01 | locus YBR279W, strain paf1, hits give low values 1.01 | locus YCL011C, strain gbp2, hits give low values 1.01 | locus YCL016C, strain dcc1, hits give low values 1.01 | locus YCL029C, strain bik1, hits give low values 0.997 | locus YCL061C, strain MRC1, hits give low values 1.02 | locus YCL069W, strain vba3, hits give low values 1.01 | locus YCR088W, strain abp1, hits give low values 1.01 | locus YDL005C, strain med2, hits give low values 1.02 | locus YDL035C, strain GPR1, hits give low values 1.01 | locus YDL040C, strain nat1, hits give low values 1.01 | locus YDL074C, strain BRE1, hits give low values 1.03 | locus YDL101C, strain DUN1, hits give low values 1.02 | locus YDL185W, strain tfp1, hits give low values 1.01 | locus YDL192W, strain arf1, hits give low values 1 | locus YDR001C, strain nth1, hits give low values 1.01 | locus YDR069C, strain doa4, hits give low values 1.02 | locus YDR101C, strain arx1, hits give low values 0.99 | locus YDR137W, strain rgp1, hits give low values 1.01 | locus YDR159W, strain sac3, hits give low values 1.01 | locus YDR162C, strain NBP2, hits give low values 1.02 | locus YDR195W, strain ref2 1.01 | locus YDR297W, strain sur2, hits give low values 1 | locus YDR318W, strain mcm21, hits give low values 1.01 | locus YDR334W, strain swr1, hits give low values 1.01 | locus YDR335W, strain msn5, hits give low values 0.998 | locus YDR388W, hits give low values 0.998 | locus YDR392W, strain spt3, hits give low values 1.01 | locus YDR502C, strain sam2, hits give low values 1.02 | locus YEL003W, strain gim4, hits give low values 1.01 | locus YEL037C, strain rad23, hits give low values 1 | locus YEL061C, strain CIN8 (second series), hits give low values 1 | locus YEL061C, strain CIN8, hits give low values 1.01 | locus YER015W, strain faa2, hits give low values 1.01 | locus YER016W, strain bim1, hits give low values 1.03 | locus YER110C, hits give low values 1.01 | locus YER111C, strain swi4, hits give low values 1.01 | locus YER155C, strain BEM2 (second series), hits give low values 1.03 | locus YER155C, strain BEM2, hits give low values 0.995 | locus YER167W, strain BCK2, hits give low values 1.01 | locus YFR010W, strain ubp6, hits give low values 1.02 | locus YGL078C, strain dbp3, hits give low values 1.02 | locus YGL086W, strain mad1, hits give low values 1.01 | locus YGL167C, strain pmr1, hits give low values 1.02 | locus YGL173C, strain kem1, hits give low values 1.01 | locus YGL227W, strain vid30, hits give low values 1.01 | locus YGL240W, strain doc1, hits give low values 1.01 | locus YGL248W, strain PDE1, hits give low values 1.02 | locus YGL253W, strain hxk2, hits give low values 1.02 | locus YGR135W, strain pre9, hits give low values 1.02 | locus YGR252W, strain gcn5, hits give low values 1.02 | locus YHR013C, strain ard1, hits give low values 1.01 | locus YHR027C, strain rpn1, hits give low values 1.01 | locus YHR030C, strain SLT2, hits give low values 1 and 1.05 | locus YHR079C, strain IRE1 (second series), hits give low values 1.01 | locus YHR079C, strain IRE1, hits give low values 1.04 | locus YHR094C, strain hxt1, hits give low values 1.01 | locus YHR129C, strain ARP1, hits give low values 1 | locus YHR142W, strain chs7, hits give low values 0.999 | locus YHR200W, strain rpn10, hits give low values 1.01 | locus YIL066C, strain RNR3, hits give low values 1.01 | locus YIL073C, strain SPO22, hits give low values 1.04 | locus YIL125W, strain kgd1, hits give low values 0.999 | locus YIR030C, strain dcg1, hits give low values 1 | locus YJL092W, strain hpr5, hits give low values 1.01 | locus YJL095W, strain BCK1 (second series), hits give low values 1.02 | locus YJL095W, strain BCK1, hits give low values 1.04 and 1.02 | locus YJL115W, strain asf1, hits give low values 0.997 | locus YJL129C, strain trk1, hits give low values 1.02 | locus YJL134W, strain LCB3, hits give low values 1.01 | locus YJL154C, strain vps35, hits give low values 1.01 | locus YJL164C, strain tpk1, hits give low values 1.01 | locus YJL166W, strain qcr8, hits give low values 1.01 | locus YJL168C, strain set2, hits give low values 0.997 | locus YJL187C, strain SWE1 (second series), hits give low values 1.03 | locus YJL187C, strain SWE1, hits give low values 1.01
